From the supplement of paper PMC13380429
Values without a mark were called inactive.

Test system: Vero E6 infected with SARS-CoV-2
Assay: inhibition of SARS-CoV-2 cytopathic effect; higher = more antiviral protection, active = above 15
Settings: 48 h

**Q.** Which results are given for `C[C@H]1CCC/C=C/[C@@H]2C[C@H](O)C[C@H]2[C@H](O)/C=C/C(=O)O1` [brefeldin-A]?
**A.** inhibition of SARS-CoV-2 cytopathic effect (1 nM): 0.16%; inhibition of SARS-CoV-2 cytopathic effect (8.33 nM): 2.51%; inhibition of SARS-CoV-2 cytopathic effect (100 nM): 47.2% (active); inhibition of SARS-CoV-2 cytopathic effect (833.33 nM): -3.55%; inhibition of SARS-CoV-2 cytopathic effect (10000 nM): -4.89%

**Q.** Which “inhibition of SARS-CoV-2 cytopathic effect” value (shortened to “inhibition”) (1 nM) does the source give for `CN1CCN(c2ncc(-c3cc(Cl)cc(Cl)c3Cl)c(N)n2)CC1` [sipatrigine] here?
**A.** Its value is -3.16%.

**Q.** And the “inhibition” value (8.33 nM)?
**A.** Its value is -4.99%.

**Q.** And the “inhibition” value (100 nM)?
**A.** The value was -2.74%.

**Q.** And the “inhibition” value (833.33 nM)?
**A.** Its value is -3.24%.

**Q.** What about the “inhibition” value (10000 nM) of the same compound?
**A.** The value was 2.7%.

**Q.** Which results are given for `O=C1NN(C(=O)Nc2ccc(Br)cc2)[C@@H](c2ccccc2)[C@@H]1c1ccccc1`?
**A.** inhibition of SARS-CoV-2 cytopathic effect (1 nM): 0.57%; inhibition of SARS-CoV-2 cytopathic effect (8.33 nM): 1.35%; inhibition of SARS-CoV-2 cytopathic effect (100 nM): -2.12%; inhibition of SARS-CoV-2 cytopathic effect (833.33 nM): -0.26%; inhibition of SARS-CoV-2 cytopathic effect (10000 nM): -1.96%

**Q.** With `FC(F)(F)C(F)(F)C(F)(F)N(C(F)(F)C(F)(F)C(F)(F)F)C(F)(F)C(F)(F)C(F)(F)F` [perfluamine] as the compound, how does the “inhibition” value (1 nM) read?
**A.** The value was -4.49%.

**Q.** What about the “inhibition” value (8.33 nM) of the same compound?
**A.** Its value is -1.58%.

**Q.** What about the “inhibition” value (100 nM) of the same compound?
**A.** Its value is -5.22%.

**Q.** And the “inhibition” value (833.33 nM)?
**A.** The value was -3.78%.

**Q.** And the “inhibition” value (10000 nM)?
**A.** The value was -1.62%.

**Q.** What does the source list for `CCOCCOc1ccccc1C(N)=O` [etosalamide]?
**A.** inhibition of SARS-CoV-2 cytopathic effect (1 nM): -2.2%; inhibition of SARS-CoV-2 cytopathic effect (8.33 nM): -0.59%; inhibition of SARS-CoV-2 cytopathic effect (100 nM): -5.45%; inhibition of SARS-CoV-2 cytopathic effect (833.33 nM): -5.67%; inhibition of SARS-CoV-2 cytopathic effect (10000 nM): -2.33%

**Q.** With `C[C@H]1c2cccc(O)c2C(=O)C2=C(O)[C@]3(O)C(=O)C(C(N)=O)=C(O)[C@@H](N(C)C)[C@@H]3[C@@H](O)[C@@H]21` [doxycycline] as the compound, how does the “inhibition” value (1 nM) read?
**A.** The value was -1.68%.

**Q.** What about the “inhibition” value (8.33 nM) of the same compound?
**A.** Its value is -0.605%.

**Q.** What about the “inhibition” value (100 nM) of the same compound?
**A.** Its value is 0.42%.

**Q.** And the “inhibition” value (833.33 nM)?
**A.** Its value is 0.08%.

**Q.** And the “inhibition” value (10000 nM)?
**A.** Its value is -0.76%.
